The structures appear in SMILES notation. “And” between values parts separate entries of the source, which are not always exact repeats. Equal entries are not always repeated.

5'-AMP-activated protein kinase catalytic subunit alpha-2 (Homo sapiens), sequence (P54646 whole entry, looked up): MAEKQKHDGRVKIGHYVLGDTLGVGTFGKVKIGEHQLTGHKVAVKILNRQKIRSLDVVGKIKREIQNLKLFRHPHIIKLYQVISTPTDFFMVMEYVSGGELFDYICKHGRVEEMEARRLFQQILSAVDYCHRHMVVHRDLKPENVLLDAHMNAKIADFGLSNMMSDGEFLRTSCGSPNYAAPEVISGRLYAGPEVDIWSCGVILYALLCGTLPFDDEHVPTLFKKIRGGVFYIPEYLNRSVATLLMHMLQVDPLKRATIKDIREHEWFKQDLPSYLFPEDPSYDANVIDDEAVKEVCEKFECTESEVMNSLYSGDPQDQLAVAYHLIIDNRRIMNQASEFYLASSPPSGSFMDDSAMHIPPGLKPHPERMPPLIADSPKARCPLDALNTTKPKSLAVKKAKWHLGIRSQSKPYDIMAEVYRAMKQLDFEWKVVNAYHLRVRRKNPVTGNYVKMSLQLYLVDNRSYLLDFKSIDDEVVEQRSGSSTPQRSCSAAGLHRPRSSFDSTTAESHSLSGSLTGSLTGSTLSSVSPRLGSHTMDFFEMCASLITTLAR
5'-AMP-activated protein kinase catalytic subunit alpha-1 (Homo sapiens), sequence (Q13131 whole entry, looked up): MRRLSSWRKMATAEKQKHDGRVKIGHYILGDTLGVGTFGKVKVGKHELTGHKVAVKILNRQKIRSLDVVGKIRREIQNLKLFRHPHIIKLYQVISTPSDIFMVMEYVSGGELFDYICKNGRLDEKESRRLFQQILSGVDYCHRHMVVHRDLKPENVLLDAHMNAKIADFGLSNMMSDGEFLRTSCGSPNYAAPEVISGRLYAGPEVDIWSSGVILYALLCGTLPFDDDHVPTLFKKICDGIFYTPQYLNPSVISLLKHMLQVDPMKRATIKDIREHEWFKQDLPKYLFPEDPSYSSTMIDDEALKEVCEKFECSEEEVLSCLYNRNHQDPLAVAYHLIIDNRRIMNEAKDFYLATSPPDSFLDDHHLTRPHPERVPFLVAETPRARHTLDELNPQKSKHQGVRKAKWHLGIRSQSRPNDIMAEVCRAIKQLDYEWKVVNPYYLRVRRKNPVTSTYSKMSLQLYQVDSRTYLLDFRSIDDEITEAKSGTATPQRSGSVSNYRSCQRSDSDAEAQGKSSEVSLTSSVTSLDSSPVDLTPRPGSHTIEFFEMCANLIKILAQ

The first experiment concerns the target 5'-AMP-activated protein kinase catalytic subunit alpha-1 (Homo sapiens) (UniProt Q13131). The conditions noted are these: at 1 µM.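 Also: mean percent inhibition of the AMPK A1B1G1 complex (alpha1 beta1 gamma1) in the GSK PKIS kinase inhibitor screen.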
With `CCCNc1cccc(-n2ncc3c(N/N=C/c4ccncc4)ncnc32)c1`, the inhibition is 3.53%.
For `COC(=O)Nc1nc2ccc(Oc3ccc(NC(=O)Nc4cc(C(F)(F)F)ccc4F)cc3)cc2s1`, the inhibition came out at 0.03%.
On the same count and under the same terms, with `N#Cc1ccc2c(-c3ccnc(NC4CC4)n3)c(-c3ccc(F)cc3)nn2c1` the figure was 0.77%; with `Fc1cccc(COc2ccc(Nc3ncncc3C#Cc3ccccc3)cc2Cl)c1`, 7.14%; with `NS(=O)(=O)c1cccc(N/C=C2\C(=O)Nc3ccccc32)c1`, 12%.
Same read-out and setting: with `COc1ccccc1-c1cc(/C=C2\C(=O)Nc3ncc(Br)cc32)cc(Br)c1O` the figure was 9.85%; with `COC(=O)Nc1nc2cc(Oc3ccc(NC(=O)Nc4ccccc4)cc3)ccc2[nH]1`, 2.79%.
On the same count and under the same terms, with `O=C(O[C@H]1CN[C@H](C#Cc2cc3ncnc(Nc4ccc5c(cnn5Cc5ccccc5)c4)c3s2)C1)N1CCOCC1` the figure was 3.86%; with `CCn1c(-c2nonc2N)nc2cncc(C(=O)NCCNC)c21`, 8.23%.
Consider `Cc1cc(O)cc(C)c1/C=C/c1cncc(C(=O)OC(C)(C)C)c1`, for which the inhibition stood at 3.91%.
Same read-out and setting: next, `N#Cc1cccc(Nc2ncc(-c3ccccc3)o2)c1`: 1.53%.
Same read-out and setting: with `CNC(=O)c1sc(-n2cnc3cc(OC)c(OC)cc32)cc1OCc1ccccc1C(F)(F)F` the figure was 4.14%.
The same measure, in the same setting: with `COc1ccc2ncn(-c3cc(O[C@H](C)c4ccccc4C(F)(F)F)c(C(N)=O)s3)c2c1` the figure was 3.14%.
On to `COc1ccc(-c2nn3ncccc3c2-c2ccnc(Nc3ccc(F)c(F)c3)n2)cc1`, for which the inhibition stood at 9.36%.
Still for that read-out and setting: next, `Cc1cc(O)cc(C)c1/C=C/c1cncc(C(N)=O)c1`: 1.85%; `Fc1ccc(Nc2nccc(-c3c(-c4ccc(C(F)(F)F)cc4)nn4ncccc34)n2)cc1F`: 0.39%.
Take `c1ccc(-c2n[nH]cc2-c2ccnc(-c3ccc(OCCn4ccnc4)cc3)c2)nc1`: the inhibition is 3.29%.
On the same count and under the same terms, with `COc1cc(N2CCN(C(C)C)CC2)ccc1Nc1nc(Nc2cccc(F)c2C(=O)O)c2cc[nH]c2n1` the figure was 5.67%; with `CS(=O)(=O)Nc1ccc(-c2cc(-c3ccccc3)cc(C(N)=O)c2N)cc1`, 1.42%.
On the same count and under the same terms, next, `Nc1ncnc2occ(-c3ccc(NC(=O)Nc4cc(C(F)(F)F)ccc4F)cc3)c12`: 1.94% and -0.8%; `COc1cc2c(cc1Nc1nc(Nc3cccc(F)c3C(N)=O)c3cc[nH]c3n1)N(C(=O)CN1CCN(C(C)C)CC1)CC2`: 3.93%; `CCS(=O)(=O)c1ccc(OC)c(Nc2ncc(-c3cccc(C(C)=O)c3)o2)c1`: 4.72%.
`CC(C)c1ccc(-c2cc(-c3c[nH]nc3-c3ccccn3)ccn2)cc1`: the inhibition is -1.2%.
Still for that read-out and setting: with `O=C(O[C@H]1CN[C@H](C#Cc2cc3ncnc(Nc4ccc5c(ccn5Cc5cc(F)ccc5F)c4)c3s2)C1)N1CCOCC1` the figure was 1.13%; with `CN(c1ccc(NC(=O)NCCN2CCOCC2)cc1)c1ccnc(Nc2ccc(CS(C)(=O)=O)cc2)n1`, 4.22%.
Still for that read-out and setting: with `NS(=O)(=O)c1ccc(N/N=C2\C(=O)Nc3cccc(CCc4ccncc4)c32)cc1` the figure was 8.26%; with `CNC(=O)c1cncc(/C=C/c2ccccc2C)c1`, 7.91%; with `CN1CCC(C(=O)Nc2n[nH]c3nc(-c4ccc(O)cc4)c(Br)cc23)CC1`, 18.7% and 10.6%.
As for `COc1c(C(N)=O)cc(-c2ccc(Cl)cc2)cc1-c1ccc(S(N)(=O)=O)cc1`, the inhibition was found to be 4.47%.
Same read-out and setting: next, `CN1CCN(Cc2ccc(-c3cc4ncnc(Nc5ccc(OCc6cccc(F)c6)c(Cl)c5)c4s3)o2)CC1`: 3% and 5.69%; `NC(=O)c1ccc2c(-c3ccnc(NCCCO)n3)c(-c3ccc(F)cc3)nn2c1`: 7.4%.

Another experiment addresses 5'-AMP-activated protein kinase catalytic subunit alpha-2 (Homo sapiens) (UniProt P54646). The following applies: at 0.1 µM.
For the compound `CCCNc1cccc(-n2ncc3c(N/N=C/c4ccncc4)ncnc32)c1`, the inhibition was -1.29%.
On to `COC(=O)Nc1nc2ccc(Oc3ccc(NC(=O)Nc4cc(C(F)(F)F)ccc4F)cc3)cc2s1`, for which the inhibition turned out to be 0.72%.
For the compound `N#Cc1ccc2c(-c3ccnc(NC4CC4)n3)c(-c3ccc(F)cc3)nn2c1`, the inhibition turned out to be 0.36%.
With `Fc1cccc(COc2ccc(Nc3ncncc3C#Cc3ccccc3)cc2Cl)c1`, the inhibition turned out to be 1.38%.
The same measure, in the same setting: next, `NS(=O)(=O)c1cccc(N/C=C2\C(=O)Nc3ccccc32)c1`: 4.65%; `COc1ccccc1-c1cc(/C=C2\C(=O)Nc3ncc(Br)cc32)cc(Br)c1O`: 5.58%; `COC(=O)Nc1nc2cc(Oc3ccc(NC(=O)Nc4ccccc4)cc3)ccc2[nH]1`: 0.01%.
Still for that read-out and setting: next, `O=C(O[C@H]1CN[C@H](C#Cc2cc3ncnc(Nc4ccc5c(cnn5Cc5ccccc5)c4)c3s2)C1)N1CCOCC1`: 2.29%; `CCn1c(-c2nonc2N)nc2cncc(C(=O)NCCNC)c21`: 2.58%.
Regarding `Cc1cc(O)cc(C)c1/C=C/c1cncc(C(=O)OC(C)(C)C)c1`, the inhibition was determined as 2.92%.
`N#Cc1cccc(Nc2ncc(-c3ccccc3)o2)c1`: the inhibition is -0.83%.
Still for that read-out and setting: next, `CNC(=O)c1sc(-n2cnc3cc(OC)c(OC)cc32)cc1OCc1ccccc1C(F)(F)F`: 0.14%; `COc1ccc2ncn(-c3cc(O[C@H](C)c4ccccc4C(F)(F)F)c(C(N)=O)s3)c2c1`: 0.8%.
On the same count and under the same terms, next, `COc1ccc(-c2nn3ncccc3c2-c2ccnc(Nc3ccc(F)c(F)c3)n2)cc1`: 2.91%; `Cc1cc(O)cc(C)c1/C=C/c1cncc(C(N)=O)c1`: 2.5%.
The same measure, in the same setting: next, `Fc1ccc(Nc2nccc(-c3c(-c4ccc(C(F)(F)F)cc4)nn4ncccc34)n2)cc1F`: 1.16%; `c1ccc(-c2n[nH]cc2-c2ccnc(-c3ccc(OCCn4ccnc4)cc3)c2)nc1`: 2.92%; `COc1cc(N2CCN(C(C)C)CC2)ccc1Nc1nc(Nc2cccc(F)c2C(=O)O)c2cc[nH]c2n1`: 0.48%.
In the case of `CS(=O)(=O)Nc1ccc(-c2cc(-c3ccccc3)cc(C(N)=O)c2N)cc1`, the inhibition was 5.24%.
For `Nc1ncnc2occ(-c3ccc(NC(=O)Nc4cc(C(F)(F)F)ccc4F)cc3)c12`, the inhibition was -0.22% and 3.36%.
Still for that read-out and setting: next, `COc1cc2c(cc1Nc1nc(Nc3cccc(F)c3C(N)=O)c3cc[nH]c3n1)N(C(=O)CN1CCN(C(C)C)CC1)CC2`: 5.43%; `CCS(=O)(=O)c1ccc(OC)c(Nc2ncc(-c3cccc(C(C)=O)c3)o2)c1`: -0.37%.
On the same count and under the same terms, with `CC(C)c1ccc(-c2cc(-c3c[nH]nc3-c3ccccn3)ccn2)cc1` the figure was 0.19%.
The same measure, in the same setting: with `O=C(O[C@H]1CN[C@H](C#Cc2cc3ncnc(Nc4ccc5c(ccn5Cc5cc(F)ccc5F)c4)c3s2)C1)N1CCOCC1` the figure was 3.89%; with `CN(c1ccc(NC(=O)NCCN2CCOCC2)cc1)c1ccnc(Nc2ccc(CS(C)(=O)=O)cc2)n1`, 0.93%.
For the compound `NS(=O)(=O)c1ccc(N/N=C2\C(=O)Nc3cccc(CCc4ccncc4)c32)cc1`, the inhibition was 3.2%.
`CNC(=O)c1cncc(/C=C/c2ccccc2C)c1`: the inhibition stood at 2.05%.
On the same count and under the same terms, with `CN1CCC(C(=O)Nc2n[nH]c3nc(-c4ccc(O)cc4)c(Br)cc23)CC1` the figure was 3.96% and 2.49%; with `COc1c(C(N)=O)cc(-c2ccc(Cl)cc2)cc1-c1ccc(S(N)(=O)=O)cc1`, 7.86%.
On to `CN1CCN(Cc2ccc(-c3cc4ncnc(Nc5ccc(OCc6cccc(F)c6)c(Cl)c5)c4s3)o2)CC1`, for which the inhibition was 3.72% and 4.13%.
Same read-out and setting: next, `NC(=O)c1ccc2c(-c3ccnc(NCCCO)n3)c(-c3ccc(F)cc3)nn2c1`: 3.45%.

Broadly, the inhibition is the drop in the measured response relative to a control, in per cent.

The values above are taken from ChEMBL document CHEMBL1961873, “Compounds: GSK PKIS; Assays: Nanosyn kinase panel” (2012).
